Rows were chosen to be rich in hits. Some 11% of all compounds tested hit in one or more screens of this group.
HPGD block: blocks human HPGD enzyme activity | P15428 | purified HPGD, NADH fluorescence kinetic, PGE2 substrate | Potency, µM, without a hit: at the highest dose activity change, negative = inhibition, actives largely listed as inhibitors | hit rate 4.3% among 150,000; also: potency is read from the fitted curve at half-maximal effect
Target sequence (P15428 whole entry, looked up): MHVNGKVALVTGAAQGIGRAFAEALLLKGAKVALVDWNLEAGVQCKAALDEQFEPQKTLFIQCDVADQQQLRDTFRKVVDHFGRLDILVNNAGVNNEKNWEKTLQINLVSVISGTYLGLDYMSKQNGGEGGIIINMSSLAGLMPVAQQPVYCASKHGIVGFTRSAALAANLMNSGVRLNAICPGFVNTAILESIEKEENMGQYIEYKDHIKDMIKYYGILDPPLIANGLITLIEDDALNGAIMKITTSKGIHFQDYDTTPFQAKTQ
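20 nM HPGD preincubated 15 min at room temperature with compound in 50 mM Tris-HCl pH 8, 0.01% Tween 20. Started with 1 mM NAD+ and 30 uM prostaglandin E2; NADH fluorescence (360/450 nm) read 5 times over 30-s intervals, last minus first.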
ALDH1A1 inh: inhibitors of human aldehyde dehydrogenase 1A1; Purified ALDH1A1, NADH fluorescence, propionaldehyde substrate; Potency, µM (titrated, usually from 75.3 µM), without a hit: at the highest dose activity, negative = inhibition, hits mostly inhibitors; hit rate 7.3% among 220,000; AID 1030;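 also: potency is read from the fitted curve at half-maximal effect; plate controls were no enzyme wells and a reference inhibitor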
PNC assembly inh: perinucleolar compartment assembly inhibition; PC3M PTB-GFP, PNC prevalence imaging, 16 h; hits give low values; activity change (PNC), negative = inhibition, % at 10 µM; hit rate 3.1% among 140,000;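 active = readout at or below -70, meaning at least 70% loss of cells showing the perinucleolar compartment, a nuclear body marking cancer cells; inconclusive = readout between -30 and a set limit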;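 also: plate controls were DMSO wells for no effect and camptothecin positive control wells for full effect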
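PC3M cells stably expressing PTB-GFP, 750–1000 cells/well, treated 16 h at 37 °C with compound (23 nl of library stock), in duplicate. After paraformaldehyde fixation and Hoechst stain, imaged at 20x; PNC prevalence scored by image analysis.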
IMPase cell inh: cell-permeable inhibitors of inositol monophosphatase (IMPase); P97697; CHO-M1 cells, IP1 accumulation, HTRF TR-FRET ratio; inhibition (IP1 accumulation), % at 46.1 µM; 120,000 tested, under 10 active; active = well fitted curve in the direction sought with a large enough effect in the signal ratio, not every such curve was filed as active; inconclusive = small, poorly fitted or top-dose-only effect, or a change in a side signal; inactive = no such curve, though single readings can be large or run the other way; the % refers to the signal ratio;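 also: cells stimulated with carbachol in lithium chloride buffer; plate controls were DMSO basal wells for no effect and reference inhibitor wells for full effect; higher means more IMPase inhibition seen as more IP1 and lower FRET ratio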
Target sequence (P97697 whole entry, looked up): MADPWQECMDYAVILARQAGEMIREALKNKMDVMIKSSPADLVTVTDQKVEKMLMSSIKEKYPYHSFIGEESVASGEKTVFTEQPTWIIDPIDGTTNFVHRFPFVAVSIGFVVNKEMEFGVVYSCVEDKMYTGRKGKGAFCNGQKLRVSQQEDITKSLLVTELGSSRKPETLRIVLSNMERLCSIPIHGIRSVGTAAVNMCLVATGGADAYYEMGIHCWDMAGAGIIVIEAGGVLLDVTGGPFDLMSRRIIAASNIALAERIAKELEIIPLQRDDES
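Cellular IMPase inhibition is scored as a rise in cytosolic IP1, detected by competitive TR-FRET between d2-labelled IP1 and a europium anti-IP1 antibody. M1-expressing CHO cells were stimulated with carbachol for 30 min at 37C, with lithium (50 mM LiCl) present in the buffer.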
IMPase Li inh: IMPase inhibition in cells with lithium potentiation. hit rate 0.35% among 210,000. Potency, µM (titrated, usually from 59.4 µM), without a hit: top-dose activity, negative = IMPase inhibition, most hits filed as inhibitors. CHO-M1 cells, IP1 TR-FRET (IP-One), carbachol + lithium; active = well fitted inhibition curve with a large enough effect; inconclusive = small, poorly fitted or top-dose-only effect; inactive = no such curve, though single readings can be large or run the other way;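 also: IP1 builds up when IMPase is blocked and the TR-FRET signal falls; potency is read from the fitted curve at half-maximal effect; plate controls were basal vehicle for no effect and high inhibitor control for full effect; nearly all actives have a fitted effect of over 50% in size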
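CHO-M1, 2000 cells/well, 16–30 h culture; cpd + low Li+, 30 min 37C; lysis with d2-IP1/Eu-anti-IP1 Ab, 10 min RT; TR-FRET 665/620 ratio and 620 channel; AC50 via Hill.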
Active calls of the source: *; [ ] = another dose, or the depositor's remark. Unless noted, calls follow the shape of the dose curve; as a rule, active = well fitted inhibition curve with a large enough effect (not every such curve was filed as active); inconclusive = small, poorly fitted or top-dose-only effect, or another doubt; inactive = no such curve, though single readings can be large or run the other way. Unless noted, % is scaled to controls: 0 for no effect and ±100 for the full control effect.

How did CCN(CC)S(=O)(=O)c1cccc(NC(=O)c2cc3ccccc3o2)c1 do in these assays?
HPGD block: -20%; ALDH1A1 inh: 22µM*; PNC assembly inh: 9; IMPase cell inh: 10; IMPase Li inh: 6%[38.3 µM]

Results for O=S(=O)(c1cccc2c(Cl)cccc12)N1CCCNCC1 ?
HPGD block: -10%; ALDH1A1 inh: -5%; IMPase cell inh: -6; IMPase Li inh: -7%

What do the screens show for `CCOC(=O)c1ccc(NC2SC(=O)N(Cc3cccc(C(=O)O)c3)C2=O)cc1` (configuration not stated)?
IMPase cell inh: -4

Results for CCc1cccc(C)c1NC(=O)CSc1nnc(CCCOc2ccc(Cl)cc2Cl)n1C ?
HPGD block: -6%; ALDH1A1 inh: 11%; PNC assembly inh: -113*; IMPase Li inh: 10%

How did COc1ccc(NC(=O)CSc2nnc(Cc3cccn3C)n2-c2ccc(F)cc2)cc1 do in these assays?
HPGD block: 2%; ALDH1A1 inh: inconclusive; PNC assembly inh: -16; IMPase cell inh: 0; IMPase Li inh: 4%

Results for COC(=O)Cc1ccc(O)c(N)c1 ?
ALDH1A1 inh: 28µM*; IMPase Li inh: 6%

Results for O=C(NC(=S)Nc1ccc(N2CCCCC2)cc1)c1ccco1 ?
HPGD block: 18µM*; ALDH1A1 inh: inconclusive; PNC assembly inh: -25; IMPase cell inh: 8; IMPase Li inh: 5%[38.3 µM]

Results for COCCNc1nc(-c2ccccc2Cl)nc2ccccc12 ?
ALDH1A1 inh: 4%; IMPase Li inh: 11%

What do the screens show for `Cc1nn(-c2ccccc2)c(C)c1/C=N/NC(=O)c1cc(-c2ccccc2)n[nH]1`?
HPGD block: -17%; ALDH1A1 inh: 4%; PNC assembly inh: -87*; IMPase cell inh: 19; IMPase Li inh: 55%[38.3 µM]

Results for CN1CCN(C(=O)c2cccc(COc3cc(Cl)ccc3Cl)c2)CC1 ?
HPGD block: -7%; ALDH1A1 inh: 10µM*; PNC assembly inh: 30; IMPase cell inh: -12; IMPase Li inh: 3%

What do the screens show for `Cc1ccc(S(=O)(=O)NCCC(=O)Nc2nccs2)cc1`?
ALDH1A1 inh: inconclusive; IMPase Li inh: -1%

Results for Cc1ccc(NC(=O)c2cc(NC(=O)c3ccccc3C(=O)O)ccc2N2CCCCC2)cc1 ?
ALDH1A1 inh: -9%; IMPase Li inh: 2%

Results for Cn1cccc1/C=C(/C#N)C(N)=S ?
HPGD block: -16%; ALDH1A1 inh: -6%; PNC assembly inh: -14; IMPase Li inh: -5%

What do the screens show for `Cc1ccc2cc3cc(C(=O)N4CCCCC4C)oc3nc2c1` (configuration not stated)?
HPGD block: 16µM*; ALDH1A1 inh: inconclusive; PNC assembly inh: 6; IMPase cell inh: 2; IMPase Li inh: -9%[38.3 µM]

What do the screens show for `CN(Cc1cnn(C)c1)C(=O)c1cc2ccccc2oc1=O`?
HPGD block: -22%; ALDH1A1 inh: 0%; PNC assembly inh: 24; IMPase cell inh: -9; IMPase Li inh: 7%[38.3 µM]

Results for COc1ccc(NCC(=O)n2c(C)c(C)c3ccccc32)cc1OC ?
ALDH1A1 inh: 7.1µM*

How did O=C(CSc1nc2ncc(Br)cc2[nH]1)c1ccc([N+](=O)[O-])cc1 do in these assays?
HPGD block: 8.9µM*; ALDH1A1 inh: inconclusive; PNC assembly inh: inconclusive; IMPase cell inh: -5; IMPase Li inh: 1%

How did CCN(CC)c1ccc(NC(=O)COC(=O)c2ccc3ccccc3n2)cc1 do in these assays?
HPGD block: -27%; ALDH1A1 inh: -11%; PNC assembly inh: 35; IMPase cell inh: -3; IMPase Li inh: 26%[38.3 µM]

What do the screens show for `COc1ccc(CN2C(=O)NC(C)(c3ccc(C)cc3)C2=O)cc1F` (configuration not stated)?
ALDH1A1 inh: 0.35µM*; IMPase Li inh: 21%

Results for CC(=O)Nc1ccc2nc(SCC(=O)NCCOc3ccccc3)sc2c1 ?
ALDH1A1 inh: 5%; IMPase Li inh: 3%

What do the screens show for `CCN1C(=O)CSc2ccc(C(=O)NCc3ccco3)cc21`?
HPGD block: -1%; ALDH1A1 inh: 13µM*; PNC assembly inh: -30; IMPase cell inh: inconclusive; IMPase Li inh: -13%[38.3 µM]

What do the screens show for `N#C/C(=C\c1ccc(O)c(O)c1)C(=O)OCCc1cccs1`?
HPGD block: 28µM*; ALDH1A1 inh: -11%; IMPase cell inh: 2; IMPase Li inh: 13%

How did CC1CC(C)CN(CC(=O)NC(c2ccccc2)c2ccccc2)C1 (configuration not stated) do in these assays?
ALDH1A1 inh: 11µM*; IMPase Li inh: 9%

How did Cc1c(Cl)c([N+](=O)[O-])nn1CC(=O)NC(C)C1CC2CCC1C2 (configuration not stated) do in these assays?
HPGD block: -6%; ALDH1A1 inh: -7%; PNC assembly inh: 19; IMPase cell inh: -1; IMPase Li inh: 6%[38.3 µM]

What do the screens show for `CC(C)(C)OC(=O)NCCCCC1=CC2=CC(=O)C(C)(OC(=O)CCc3ccccc3)C(=O)C2=CO1` (configuration not stated)?
HPGD block: -11%; ALDH1A1 inh: 11%; IMPase Li inh: 15%

What do the screens show for `Cc1ccc(C(=O)NC(=S)Nc2ccccc2N2CCCC2)cc1[N+](=O)[O-]`?
HPGD block: -12%; ALDH1A1 inh: 20µM*; PNC assembly inh: 9; IMPase Li inh: 9%

How did COc1ccccc1NCc1ccc([N+](=O)[O-])s1 do in these assays?
HPGD block: -10%; ALDH1A1 inh: 14µM*; PNC assembly inh: inconclusive; IMPase Li inh: 2%

Results for COC(=O)[C@H](CCSC)NC(=O)C/C=C\[C@@H](C)CO ?
ALDH1A1 inh: 6%[13.5 µM]

How did S=c1[nH]nc(Cc2cccs2)n1-c1cccc2ccccc12 do in these assays?
HPGD block: 25µM*; ALDH1A1 inh: -5%; PNC assembly inh: -6; IMPase Li inh: 0%

Results for O=[N+]([O-])c1ccc(-c2nc(-c3ccc(F)cc3)c(-c3ccncc3)[nH]2)cc1 ?
HPGD block: -28%; ALDH1A1 inh: inconclusive; IMPase cell inh: 1; IMPase Li inh: 21%

From PubChem
